# Screens deposited in PubChem by National Center for Advancing Translational Sciences (NCATS).
# In the library only some 2.8% were active in any assay of this set; here they are far more common.
# PI5P4K alpha inh – blocks human PI5P4K alpha kinase activity | P48426 | PI5P4Kalpha enzyme, ADP-Glo luminescence, 60 min; active compounds read low | max response, % | 330,000 compounds, 1.2% hits | AID 652105; active = max response of -50% or lower; inconclusive = between -30% and -50%; inactive = -30% or higher; note: value at the top dose of about 77 µM; % is set by controls: 0 for no effect and ±100 for the full control effect
# Target sequence (P48426 whole entry, looked up): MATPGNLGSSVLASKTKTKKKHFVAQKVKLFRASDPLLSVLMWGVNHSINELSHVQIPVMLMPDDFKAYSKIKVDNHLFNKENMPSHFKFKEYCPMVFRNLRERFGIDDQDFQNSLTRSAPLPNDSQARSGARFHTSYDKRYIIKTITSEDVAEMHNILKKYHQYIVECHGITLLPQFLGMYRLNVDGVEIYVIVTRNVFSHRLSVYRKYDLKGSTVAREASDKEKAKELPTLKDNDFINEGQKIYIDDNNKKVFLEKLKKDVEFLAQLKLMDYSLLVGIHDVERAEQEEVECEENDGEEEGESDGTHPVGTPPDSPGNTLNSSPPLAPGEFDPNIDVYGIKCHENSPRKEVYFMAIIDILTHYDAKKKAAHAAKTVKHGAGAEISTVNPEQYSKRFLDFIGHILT
#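 PI5P4Kalpha ADP-Glo assay; 5 microM ATP final; 60 min RT reaction; HEPES pH 7.4/EGTA/CHAPS, 5% DMSO; controls lacking substrate or enzyme; luminescent end-point.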
# Pol kappa inh-1 – blocks human DNA polymerase kappa activity; 400,000 compounds, 0.53% hits; Q9UBT6; Potency, µM (titrated, usually from 107 µM), for the others: top-dose activity, negative = inhibition, hits mostly inhibitors; AID 588579; purified Pol kappa, fluorescent DNA synthesis assay, 10 min; note: potency is the fitted concentration of half-maximal effect; % is set by controls: 0 for no effect and ±100 for the full control effect
#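 Readout: fluorescence, taken kinetically at 0 and 10 min. Conditions: 10 nM Pol kappa, 15 min RT compound preincubation, 50 nM substrate final. Controls: enzyme-free buffer wells.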
# Pol iota inh – blocks human DNA polymerase iota activity | Q9UNA4 | Pol iota fluorescent replication assay, 10 min | Potency, µM (highest dose often 115 µM), without a hit: at the top dose activity, negative = inhibition, hits mostly inhibitors | 390,000 compounds, 1% hits | AID 588590; note: potency is the fitted concentration of half-maximal effect
#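 Fluorescent replication assay read twice, at 0 min and 10 min after adding 50 nM (final) substrate. Enzyme (10 nM) and compounds were first incubated 15 min at room temperature; enzyme-free buffer wells were negative controls.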
# Pol beta inh – DNA polymerase beta (human) inhibition; P06746; Pol beta primer extension/strand displacement, fluorescence kinetic; Potency, µM (titrated, usually from 114 µM), inactives show at the top dose activity change, negative = inhibition, usual class: inhibitors; 340,000 compounds, 1.3% hits; AID 485314; note: potency is the fitted concentration of half-maximal effect; % is set by controls: 0 for no effect and ±100 for the full control effect
#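 Values derive from four-parameter Hill fits of normalized kinetic data: reads at 0 and 10 min following addition of 50 nM substrate to 10 nM Pol beta preincubated 15 min with compound.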
# Pol eta inh-1 – blocks human DNA polymerase eta activity; Q9Y253; recombinant Pol eta, fluorescent DNA replication assay; Potency, µM (titrated, usually from 114 µM), without a hit: top-dose activity change, negative = inhibition, usual class: inhibitors; 390,000 compounds, 1.2% hits; AID 588591; note: potency is the fitted concentration of half-maximal effect; % is set by controls: 0 for no effect and ±100 for the full control effect
#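 Pol eta at 10 nM preincubated with compounds 15 min at room temperature; reaction started with fluorescent substrate (50 nM final) and read kinetically at 0 and 10 min.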
# FEN1 inh-1 – human FEN1 inhibition. Recombinant FEN1 flap cleavage, fluorescence, 15 min. Potency, µM (series often up to 114 µM), inactives show top-dose activity change, negative = inhibition, usual class: inhibitors. 390,000 compounds, 0.35% hits; note: potency is the fitted concentration of half-maximal effect; % is set by controls: 0 for no effect and ±100 for the full control effect; nearly all actives have a fitted effect of over 65% in size
# Target sequence (P39748 whole entry, looked up): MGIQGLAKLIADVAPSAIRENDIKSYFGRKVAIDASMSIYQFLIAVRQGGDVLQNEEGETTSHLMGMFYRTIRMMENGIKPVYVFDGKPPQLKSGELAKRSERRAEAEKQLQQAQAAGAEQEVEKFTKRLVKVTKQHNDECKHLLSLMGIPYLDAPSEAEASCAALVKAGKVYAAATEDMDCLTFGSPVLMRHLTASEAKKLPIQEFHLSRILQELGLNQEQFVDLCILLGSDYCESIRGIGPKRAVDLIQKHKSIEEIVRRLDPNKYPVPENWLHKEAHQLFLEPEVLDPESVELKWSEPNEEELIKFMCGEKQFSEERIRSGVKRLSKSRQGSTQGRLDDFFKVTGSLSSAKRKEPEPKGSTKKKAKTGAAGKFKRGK
#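 With each library titrated from low to high concentration, compounds met 10 nM FEN1 for 15 min at room temperature before 50 nM substrate was added; readings at 0 and 15 min fed four-parameter Hill curve fits.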
# TbPGK inh – blocks T. brucei phosphoglycerate kinase; Potency, µM (highest dose often 57.5 µM), for inactives: at the highest dose activity change, negative = inhibition, usual class: inhibitors; AID 686980; shares compounds with Pol kappa inh-1; 500 compounds, 79% hits; TbPGK coupled GAPDH assay, Kinase-Glo luminescence; note: potency is the fitted concentration of half-maximal effect; % is set by controls: 0 for no effect and ±100 for the full control effect; nearly all actives have a fitted effect of over 65% in size
# POLI cherry-pick – Inhibitors of human DNA polymerase iota, confirmation; 1,500 compounds, 77% hits; Pol iota primer extension, TAMRA/BHQ fluorescence; Potency, µM, actives largely listed as inhibitors; shares compounds with Pol kappa inh-1; note: potency is the fitted concentration of half-maximal effect
# Pol kappa inh-2 – confirmation of human DNA polymerase kappa inhibitors | shares compounds with Pol eta inh-1 | purified Pol-kappa, fluorescent strand-displacement substrate | Potency, µM, most hits filed as inhibitors | 920 compounds, 76% hits; note: potency is the fitted concentration of half-maximal effect
# Pol eta inh-2 – Pol eta (human) inhibition, cherry-pick confirmation. shares compounds with Pol eta inh-1. Potency, µM, most hits filed as inhibitors. 2,600 compounds, 64% hits. Pol eta primer extension, TAMRA/BHQ fluorescence, 10 min; note: potency is the fitted concentration of half-maximal effect
# FEN1 inh-2 – FEN1 inhibition, cherry-pick retest; shares compounds with FEN1 inh-1; FEN1 flap cleavage, TAMRA/BHQ2 fluorogenic DNA substrate; Potency, µM, actives largely listed as inhibitors; 880 compounds, 79% hits; AID 720498; note: potency is the fitted concentration of half-maximal effect; nearly all actives have a fitted effect of over 60% in size
# Starred values were filed as active, the others as inactive; ? = inconclusive; nt = no result shown; [ ] = another dose, or the depositor's remark. Unless noted, calls come from the whole dose curve; as a rule, active = well fitted curve in the direction sought with a large enough effect; inconclusive = small, poorly fitted or top-dose-only effect, or another doubt; inactive = no such curve, though single readings can be large; an effect the other way counts as inactive or inconclusive.
SMILES,PI5P4K alpha inh,Pol kappa inh-1,Pol iota inh,Pol beta inh,Pol eta inh-1,FEN1 inh-1,POLI cherry-pick,Pol kappa inh-2,Pol eta inh-2,FEN1 inh-2,others
Cn1c(=O)c2c(nc(Br)n2CCCc2ccccc2)n(C)c1=O,1.5,0.3%,12.2%,31.0%,-3.9%,-9.3%,nt,nt,nt,nt,
Cc1cc(=O)oc2cc(OCC(O)CN3CCN(c4ccc(F)cc4)CC3)ccc12 (stereo unspecified),nt,-4.1%,31.9%,-0.2%,-8.3%,-6.9%,nt,nt,nt,nt,
CCC(=O)N1CCc2cc(Br)cc(S(=O)(=O)N3CCCC(C(=O)Nc4cccc(Cl)c4C)C3)c21 (stereo unspecified),nt,10.4%,6.0%,7.2%,-12.7%,-5.1%,nt,nt,nt,nt,
O=C1C(=Cc2ccco2)CCC1=Cc1ccco1,-83.5*,5.01µM*,?,nt,0.794µM*,8.91µM*,2.99*,2.67*,5.36*,16.9*,TbPGK inh=18.3µM*
CC(=O)Nc1sc2c(c1-c1nc3ccccc3s1)CCCNC2,nt,nt,nt,nt,nt,nt,?,nt,nt,33.8*,
Cc1cccc2c(N=NC(=O)c3ccc(NS(=O)(=O)c4cccs4)cc3)c(O)[nH]c12,-76.8*,?,?,nt,11.2µM*,?,16.8*,nt,19*,33.8*,
Cn1c(CCNC(=O)c2ccco2)nc2ccccc21,-2.9,-10.3%,20.6%,nt,-20.3%,-0.5%,nt,nt,nt,nt,
O=C1C=CC(=O)c2c(O)c(N3CCN(CCO)CC3)c(Cl)c(O)c21,?,22.4µM*,5.62µM*,nt,1.78µM*,?,3.36*,16.8*,16.9*,75.7*,
Cc1cccc(C(=O)Nc2nc(-c3nnn(-c4cc(C)ccc4C)c3C)ns2)c1,nt,-4.0%,-2.8%,-20.3%,-17.1%,-3.9%,nt,nt,nt,nt,
CN1CCN(c2ccc(Nc3c4ccccc4nc4ccccc34)cc2)CC1,nt,18.9µM*,nt,nt,nt,nt,42.3*,29.9*,nt,19*,
Cc1cccc(N=C2NC(=O)/C(=C/C=C/c3ccco3)S2)c1C,-79.8*,14.1µM*,3.55µM*,2.51µM*,1.78µM*,44.7µM*,67*,nt,26.9*,75.7*,
CC(=O)Nc1ccc(-n2nnnc2SCC(=O)Nc2cccc(NC(=O)c3ccco3)c2)cc1,2.8,-55.0%,28.2µM*,?,?,?,53.2*,nt,?,?,
CCN1/C(=C/c2ccc3cc(C)ccc3[n+]2CC)Sc2cc(C)c(C)cc21,-13.0,-22.4%,87.1%,14.1µM*,?,31.6µM*,42.3*,nt,75.7*,4.78*,
CCN(c1ccccc1)S(=O)(=O)c1cc(C(=O)O)ccc1C,?,-30.4%,?,12.6µM*,12.6µM*,-7.2%,7.52*,5.32*,9.53*,?,
Cc1cc(NC(=O)c2ccccc2F)nc2c1c(=O)oc1ccccc12,-8.5,7.5%,29.8%,15.1%,-5.9%,4.5%,nt,nt,nt,nt,
CCCC(=O)N(CCN1CCOCC1)c1nc2c(F)cc(F)cc2s1,2.7,-5.1%,-18.4%,4.4%,-17.1%,10.0%,nt,nt,nt,nt,
CC(O)c1cccc2cc(C(O)CNC(C)(C)C)oc12 (stereo unspecified),nt,14.2%[60.1 µM],nt,nt,nt,nt,nt,nt,nt,nt,
O=C(O)Cc1ccc(N=Nc2c(O)c(C(=O)O)cc3ccccc23)cc1,-73.4*,?,7.94µM*,31.6µM*,7.08µM*,50.1µM*,21.2*,nt,21.3*,67.5*,
CCc1ccc(C(=O)c2cn(CC(=O)Nc3ccc4c(c3)OCO4)c3ccc(OC)cc3c2=O)cc1,nt,-21.6%,?,10µM*,44.7µM*,31.6µM*,21.2*,16.8*,?,67.5*,
O=C(O)C(Cc1ccccc1)N1C(=O)/C(=C/C=C/c2ccco2)SC1=S (stereo unspecified),-98.8*,3.16µM*,1.12µM*,1.58µM*,1.41µM*,11.2µM*,2.99*,nt,3.38*,26.9*,TbPGK inh=5.8µM*
Oc1ccc(/C=N/Nc2ccc(Cl)nn2)c(O)c1O,-70.6*,?,?,17.8µM*,10µM*,?,16.8*,nt,30.1*,37.9*,
COc1ccc2sc(/C=C/c3ccccc3O)[n+](C)c2c1,-19.8,-26.6%,17.8µM*,17.8µM*,50.1µM*,39.8µM*,67*,67*,33.8*,84.9*,
O=C(CCn1nnc2ccccc21)Nc1nnc(COc2ccccc2F)s1,-6.4,-7.8%,18.8%,-9.1%,-6.6%,0.5%,nt,nt,nt,nt,
COC(=O)C(NNc1ccccc1)(NC(=O)c1ccc(F)cc1)C(F)(F)F (stereo unspecified),nt,-7.9%,16.8%,6.2%,-12.7%,-13.1%,nt,nt,nt,nt,
N#C/C(=C\c1ccc(OCc2ccc(Cl)cc2)cc1)C(=O)Nc1cccc(C(=O)O)c1,-1.9,-8.4%,?,31.6µM*,?,?,42.3*,nt,75.7*,67.5*,
SMILES,PI5P4K alpha inh,Pol kappa inh-1,Pol iota inh,Pol beta inh,Pol eta inh-1,FEN1 inh-1,POLI cherry-pick,Pol kappa inh-2,Pol eta inh-2,FEN1 inh-2,others
O=C1c2cccc3cc([N+](=O)[O-])cc(c23)C(=O)N1CCN1CCCC1,1.2,79.4µM*,20µM*,14.1µM*,-7.1%,14.1µM*,18.9*,nt,nt,10.7*,
COc1ccc2noc3c2c1C(=O)c1ccccc1-3,-13.5,?,?,nt,?,?,?,nt,nt,?,
CCc1cccc(C)c1NC(=O)c1cc(S(=O)(=O)N2CCN(c3ccccc3)CC2)ccc1F,nt,2.4%[60.1 µM],?,-23.9%,-14.2%,-5.2%,nt,nt,nt,nt,
O=C(Nc1ccc2nc(-c3ccc4nc[nH]c4c3)[nH]c2c1)c1cccs1,?,35.5µM*,1.12µM*,4.47µM*,20µM*,44.7µM*,?,nt,?,?,
O=C(O)CSc1cc(NS(=O)(=O)c2ccc(Br)cc2)c2ccccc2c1O,?,89.1µM*,7.08µM*,89.1µM*,35.5µM*,?,?,?,?,67.5*,
O=c1cc2c(=O)oc3cc(O)c(O)oc3c2c(O)c1O,-74.8*,2.82µM*,1.12µM*,0.355µM*,0.708µM*,7.08µM*,1.06*,0.947*,1.2*,8.49*,TbPGK inh=?
